# Unmarked numbers belong to inactive results. Results filed as inconclusive are left out. Entries that show only a call come without a potency. Activity calls are given as the source filed them. Unless noted, the call rests on the fitted dose curve.
# Legend:
# [1] = Nuclear factor erythroid 2-related factor 2/antioxidant responsive element (Nrf2/ARE) small molecule agonists: qHTS cell viability counter screen in human keratinocytes (AID 1919968; active means well fitted curve in the direction sought with a large enough effect in the repeat runs; an effect the other way counts as inactive or inconclusive; further: nearly all actives have a fitted effect of over 55% in size)
# Summary of the method: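 KeratinoSens cells (HaCaT keratinocytes stably carrying an ARE-luciferase reporter) were seeded at 1,500 cells/well and rested 5 h at 37 C/5% CO2. They were then exposed to compounds in DMSO for 23 h. Viability was read by CellTiter-Fluor fluorescence after 1 h.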
# [2] = Nuclear factor erythroid 2-related factor 2/antioxidant responsive element (Nrf2/ARE) small molecule agonists: luciferase reporter gene qHTS assay in human keratinocytes (AID 1919969); further: nearly all actives have a fitted effect of over 35% in size; further: potency means the concentration at half of the fitted maximal effect
# [3] = biological target: Gonadotropin-releasing hormone receptor (Homo sapiens) (UniProt P30968); experiment: Human gonadotropin-releasing hormone receptor (GnRHR) small molecule agonists, calcium flux assay in GnRHR-HEK293 cells (AID 1920063); further: nearly all actives have a fitted effect of over 35% in size
# Gonadotropin-releasing hormone receptor (Homo sapiens), sequence (P30968 whole entry, looked up): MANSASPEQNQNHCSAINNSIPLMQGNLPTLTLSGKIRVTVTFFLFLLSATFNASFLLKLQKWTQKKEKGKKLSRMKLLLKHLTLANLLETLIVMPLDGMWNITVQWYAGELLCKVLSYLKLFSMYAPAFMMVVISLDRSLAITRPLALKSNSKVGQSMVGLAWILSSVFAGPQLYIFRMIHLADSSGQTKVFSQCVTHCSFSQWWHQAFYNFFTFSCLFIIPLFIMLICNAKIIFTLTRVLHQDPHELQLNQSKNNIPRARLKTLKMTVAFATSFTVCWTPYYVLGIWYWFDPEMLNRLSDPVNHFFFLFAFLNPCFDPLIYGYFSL
# Summary of the method: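 HEK293 cells stably expressing human GnRHR were plated 18 h at 37 °C, loaded with calcium dye 1 h at 37 °C, then given compound in agonist mode; fluorescence (Ex/Em 480/540) read kinetically for 3 min at 1 s intervals.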
# [4] = biological target: KiSS-1 receptor (Homo sapiens) (UniProt Q969F8); experiment: Human kisspeptin (KISS1R) small molecule agonists, calcium flux assay in KISS1R-HEK293 cells (AID 1920064; active means well fitted curve in the direction sought with a large enough effect in the repeat runs; an effect the other way counts as inactive or inconclusive)
# KiSS-1 receptor (Homo sapiens), sequence (Q969F8 whole entry, looked up): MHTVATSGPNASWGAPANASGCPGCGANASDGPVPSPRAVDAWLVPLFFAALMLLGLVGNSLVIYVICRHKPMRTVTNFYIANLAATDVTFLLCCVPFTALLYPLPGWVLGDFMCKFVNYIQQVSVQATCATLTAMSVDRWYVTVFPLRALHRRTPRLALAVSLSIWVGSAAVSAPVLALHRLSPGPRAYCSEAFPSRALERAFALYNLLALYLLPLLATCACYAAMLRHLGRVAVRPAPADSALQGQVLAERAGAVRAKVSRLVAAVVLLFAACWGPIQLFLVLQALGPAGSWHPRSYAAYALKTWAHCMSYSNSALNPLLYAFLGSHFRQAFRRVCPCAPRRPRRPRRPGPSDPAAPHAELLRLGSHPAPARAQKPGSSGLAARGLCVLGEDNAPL
# Summary of the method: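 HEK293 cells stably expressing human KISS1R were plated 18 h at 37 °C, loaded with calcium dye for 1 h at 37 °C, then given compound by pin tool. Fluorescence (Ex/Em 480/540) was read kinetically for 3 min.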
# [5] = G protein-coupled receptor (GPCR) small molecule agonists, calcium flux assay: HEK293 wild type cell line counter screen (AID 1920065)
# Summary of the method: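 Cells were plated and cultured 18 h at 37 C/5% CO2, then loaded with calcium dye for 1 h at 37 C. Compounds in DMSO were pin-transferred in agonist mode, and fluorescence (Ex/Em 480/540) was read kinetically for 3 min at 1 s intervals.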
# [6] = p53 small molecule agonists, cell-based qHTS assay with human liver microsomes (AID 1963577);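 further: p53 response element beta-lactamase reporter cells with liver microsomes plus NADPH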
# Summary of the method: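 With metabolic activation: human liver microsomes (0.5 mg/mL final) plus NADPH (0.5 mg/mL final) added alongside compounds to p53RE-bla cells; 16 h 37 C exposure; beta-lactamase read by LiveBLAzer fluorescence.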
# [7] = p53 small molecule agonists, cell-based qHTS assay with rat liver microsomes (AID 1963578)
# Summary of the method: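 Metabolic activation by rat liver microsomes and NADPH, each 0.5 mg/mL final, added right after compounds to p53RE-bla reporter cells (4,000/well, plated 5 h earlier). 16 h at 37 C, then LiveBLAzer substrate for 2 h at room temperature in the dark; fluorescence read-out.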
# [8] = p53 small molecule agonists, cell-based qHTS assay with human liver microsomes: qHTS cell viability counter screen (AID 1963579); further: nearly all actives have a fitted effect of over 45% in size
# Summary of the method: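 Metabolic activation used human liver microsomes and NADPH, both 0.5 mg/mL final, over 16 hours at 37 C on p53RE-bla cells (4,000/well). Cytotoxicity measured by CellTiter-Glo luminescence, 30 min at room temperature.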
# [9] = p53 small molecule agonists, cell-based qHTS assay with rat liver microsomes: qHTS cell viability counter screen (AID 1963580); further: nearly all actives have a fitted effect of over 45% in size
# Summary of the method: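 HCT-116 p53RE-bla, 4,000 cells/well, 5 h pre-incubation; cpd + rat liver microsomes 0.5 mg/mL + NADPH 0.5 mg/mL (final); 16 h, 37 C; CellTiter-Glo, 30 min RT; luminescence.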
# [10] = p53 small molecule agonists, cell-based qHTS assay: qHTS cell viability counter screen (AID 1963581); further: nearly all actives have a fitted effect of over 45% in size
# Summary of the method: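 p53RE-bla HCT-116 cells were exposed to compounds for 16 h at 37 C; after the beta-lactamase FRET read in the same wells, CellTiter-Glo was added and luminescence (intracellular ATP) read after 30 min at room temperature.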
# [11] = p53 small molecule agonists, cell-based qHTS assay (AID 1963582; active means well fitted activation curve with a large enough effect in the signal ratio in the repeat runs, not every such curve was filed as active; the % refers to the signal ratio)
# Summary of the method: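 p53RE-bla beta-lactamase reporter cells rested 5 h at 37 C/5% CO2, then received compounds in DMSO by pin transfer and were incubated 16 h at 37 C. LiveBLAzer B/G FRET substrate was loaded for 2 h at room temperature before fluorescence reading.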
# [12] = biological target: Muscarinic acetylcholine receptor M1 (Homo sapiens) (UniProt P11229); experiment: Cholinergic receptor muscarinic 1 (CHRM1) small molecule antagonists, cell-based qHTS assay (AID 1963588); further: nearly all actives have a fitted effect of over 40% in size
# Muscarinic acetylcholine receptor M1 (Homo sapiens), sequence (P11229 whole entry, looked up): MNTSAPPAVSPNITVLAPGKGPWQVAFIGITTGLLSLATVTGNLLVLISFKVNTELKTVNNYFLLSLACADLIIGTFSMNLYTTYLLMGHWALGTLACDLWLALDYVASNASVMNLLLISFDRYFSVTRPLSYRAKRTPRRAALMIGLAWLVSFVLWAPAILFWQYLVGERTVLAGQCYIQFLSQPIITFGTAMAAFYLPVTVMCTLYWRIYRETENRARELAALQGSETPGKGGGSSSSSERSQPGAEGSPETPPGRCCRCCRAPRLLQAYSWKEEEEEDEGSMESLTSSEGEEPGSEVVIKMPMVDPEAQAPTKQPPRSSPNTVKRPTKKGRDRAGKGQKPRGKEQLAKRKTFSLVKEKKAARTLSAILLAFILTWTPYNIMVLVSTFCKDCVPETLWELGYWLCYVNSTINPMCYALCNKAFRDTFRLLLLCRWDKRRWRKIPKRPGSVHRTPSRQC
# Summary of the method: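 CHRM1-CHO calcium-flux assay, antagonist mode. Cells were seeded 18 h, dye-loaded 1 h at 37 C and given compound for 5 min at RT, then acetylcholine was added at 50nM. FDSS fluorescence was read 3 min; 15 concentrations, three runs.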
# [13] = biological target: Muscarinic acetylcholine receptor M1 (Homo sapiens) (UniProt P11229); experiment: Cholinergic receptor muscarinic 1 (CHRM1) small molecule agonists, cell-based qHTS assay (AID 1963589); further: nearly all actives have a fitted effect of over 35% in size
# Summary of the method: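 CHO cells stably expressing human CHRM1, seeded 18 h at 37 C/5% CO2, dye-loaded 1 h at 37 C, then given compound in agonist mode; intracellular calcium fluorescence read kinetically at 1 s intervals. Fifteen concentrations, three independent runs.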
# [14] = cAMP Responsive Elements (CRE) small molecule agonists, cell-based qHTS assay (AID 1963590)
# Summary of the method: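 CRE-bla HEK 293T cells in DMEM with 10% dialyzed FBS, NEAA, pyruvate and 25 mM HEPES were plated 18 h at 37 C/5% CO2, then exposed to compounds in DMSO for 3 h before LiveBLAzer B/G FRET substrate addition.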
# [15] = cAMP Responsive Elements (CRE) small molecule antagonists, cell-based qHTS assay (AID 1963591; active means well fitted inhibition curve with a large enough effect in the signal ratio in the repeat runs, not every such curve was filed as active; the % refers to the signal ratio)
# Summary of the method: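 CRE-bla HEK293T cells were plated 18 h at 37 °C/5% CO2, pinned with compound in DMSO, then stimulated with NKH477 at 0.25 uM final for 3 h. LiveBLAzer B/G FRET substrate was added and plates incubated 2 h at room temperature.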
# [16] = biological target: Beta-2 adrenergic receptor (Homo sapiens) (UniProt P07550); experiment: Adrenergic beta2 receptor (ADRB2) small molecule agonists, cell-based qHTS assay (AID 1963593);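 further: CHO cells stably overexpressing human ADRB2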
# Beta-2 adrenergic receptor (Homo sapiens), sequence (P07550 whole entry, looked up): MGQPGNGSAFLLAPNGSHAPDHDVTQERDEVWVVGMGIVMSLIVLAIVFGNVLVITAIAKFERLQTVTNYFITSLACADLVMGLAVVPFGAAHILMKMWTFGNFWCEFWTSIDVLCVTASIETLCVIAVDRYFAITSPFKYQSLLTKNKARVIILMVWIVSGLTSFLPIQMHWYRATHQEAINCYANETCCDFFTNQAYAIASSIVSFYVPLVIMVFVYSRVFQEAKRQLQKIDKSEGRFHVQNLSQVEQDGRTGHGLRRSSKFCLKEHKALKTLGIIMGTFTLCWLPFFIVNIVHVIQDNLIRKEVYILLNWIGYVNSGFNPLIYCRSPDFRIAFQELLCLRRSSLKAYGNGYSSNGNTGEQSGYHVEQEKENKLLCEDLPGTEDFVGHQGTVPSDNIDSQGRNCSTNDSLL
# Summary of the method: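 CHO cells stably over-expressing ADRB2 were plated overnight at 37C, then dosed with compounds plus a stimulation mix containing 100uM IBMX and 25uM Ro-20-1724 for 0.5hr at room temperature. cAMP was measured by HTRF competition, 1hr.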
# [17] = biological target: D(2) dopamine receptor (Homo sapiens) (UniProt P14416); experiment: Dopamine D2 receptor (DRD2) small molecule agonists, cell-based qHTS assay (AID 1963594); further: nearly all actives have a fitted effect of over 35% in size
# D(2) dopamine receptor (Homo sapiens), sequence (P14416 whole entry, looked up): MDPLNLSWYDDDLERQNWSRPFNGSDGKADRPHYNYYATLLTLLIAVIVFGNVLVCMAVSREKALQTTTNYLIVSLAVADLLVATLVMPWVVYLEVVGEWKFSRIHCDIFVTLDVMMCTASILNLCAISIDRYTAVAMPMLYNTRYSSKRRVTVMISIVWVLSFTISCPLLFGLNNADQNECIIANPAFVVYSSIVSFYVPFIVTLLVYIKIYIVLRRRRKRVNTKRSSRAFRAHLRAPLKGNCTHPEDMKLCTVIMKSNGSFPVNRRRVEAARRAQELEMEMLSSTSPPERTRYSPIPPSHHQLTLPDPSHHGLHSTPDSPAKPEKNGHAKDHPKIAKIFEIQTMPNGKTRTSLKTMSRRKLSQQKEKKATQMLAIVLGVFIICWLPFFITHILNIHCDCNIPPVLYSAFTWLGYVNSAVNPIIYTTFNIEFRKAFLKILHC
# Summary of the method: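 cAMP accumulation in DRD2-HEK293 cells measured by HTRF after 1 h detection; compounds added 10 min before NKH477 (200nM […]) forskolin-analogue stimulation, 30 min at room temperature, with Ro20-1724 present at 0.1 mM final.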
# [18] = biological target: D(2) dopamine receptor (Homo sapiens) (UniProt P14416); experiment: Dopamine D2 receptor (DRD2) small molecule antagonists, cell-based qHTS assay (AID 1963595; active means well fitted inhibition curve with a large enough effect in the signal ratio in the repeat runs, with a control signal flat; the % refers to the signal ratio)
# Summary of the method: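 DRD2-HEK293; 0.1 mM Ro20-1724; cpd 10 min RT; NKH477 200 nM + quinpirole 12 nM, 30 min RT; HTRF cAMP (cAMP-d2/anti-cAMP cryptate), 665/620 nm ratio after 1 h.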
# [19] = biological target: Beta-2 adrenergic receptor (Homo sapiens) (UniProt P07550); experiment: Adrenergic beta2 receptor (ADRB2) small molecule antagonists, cell-based qHTS assay (AID 1963592); further: series mostly up to about 92 µM; nearly all actives have a fitted effect of over 50% in size
# Summary of the method: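 Cells (CHO, stable ADRB2 overexpression) incubated 18-20hr at 37C; compounds added from DMSO; agonist mix (1nM isoproterenol, 100uM IBMX, 25uM Ro-20-1724) added; 0.5hr RT; d2-cAMP and anti-cAMP-cryptate added; 1hr RT; 665/615 nm read.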
# [20] = biological target: 5-hydroxytryptamine receptor 2A (Homo sapiens) (UniProt P28223); experiment: 5-hydroxytryptamine receptor 2A (HTR2A) small molecule agonists, cell-based qHTS assay (AID 1963587); further: nearly all actives have a fitted effect of over 30% in size
# 5-hydroxytryptamine receptor 2A (Homo sapiens), sequence (P28223 whole entry, looked up): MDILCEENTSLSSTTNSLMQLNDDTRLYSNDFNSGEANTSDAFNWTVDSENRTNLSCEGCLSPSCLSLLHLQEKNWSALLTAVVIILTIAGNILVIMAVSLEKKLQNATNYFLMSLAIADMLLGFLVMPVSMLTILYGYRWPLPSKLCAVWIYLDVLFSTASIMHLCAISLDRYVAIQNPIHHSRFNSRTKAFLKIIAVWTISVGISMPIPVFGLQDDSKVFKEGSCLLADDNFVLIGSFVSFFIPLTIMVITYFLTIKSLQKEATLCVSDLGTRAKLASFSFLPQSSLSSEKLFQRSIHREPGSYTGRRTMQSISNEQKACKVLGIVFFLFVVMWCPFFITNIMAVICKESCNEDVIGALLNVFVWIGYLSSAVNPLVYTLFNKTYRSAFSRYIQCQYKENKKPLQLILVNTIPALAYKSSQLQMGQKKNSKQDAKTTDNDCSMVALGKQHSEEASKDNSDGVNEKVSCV
# Summary of the method: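 Kinetic calcium-flux fluorescence (2 min, 1 sec intervals) after compound addition in agonist mode. HTR2A-CHO cells were cultured 18 h, then dye-loaded 1 h at 37 C.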
compound,measurement,setting,value
OC1CCC(C2CCCCC2)CC1 (centres undefined),Potency,[1],inactive
same,Potency,[2],inactive
same,Potency,[3],inactive
same,outcome,[4],inactive
same,outcome,[5],inactive
same,Potency,[6],inactive
same,Potency,[7],inactive
same,Potency,[8],inactive
same,Potency,[9],inactive
same,Potency,[10],inactive
same,Potency,[11],inactive
same,Potency,[12],inactive
same,Potency,[13],inactive
same,Potency,[14],inactive
same,Potency,[15],inactive
same,Potency,[16],inactive
same,Potency,[17],inactive
same,Potency,[18],inactive
CC(C)C(=O)OCc1cccc(OC(=O)[C@@H]2N3C(=O)[C@@H](NC(=O)Cc4ccccc4)[C@H]3SC2(C)C)c1,Potency,[1],inactive
same,Potency,[2],inactive
same,Potency,[3],inactive
same,outcome,[4],inactive
same,outcome,[5],inactive
same,Potency,[6],inactive
same,Potency,[7],inactive
same,Potency,[8],inactive
same,Potency,[9],inactive
same,Potency,[10],inactive
same,Potency,[11],inactive
same,Potency,[12],inactive
same,Potency,[13],inactive
same,Potency,[14],inactive
same,Potency,[15],inactive
same,Potency,[19],inactive
same,Potency,[17],inactive
same,Potency,[18],inactive
C[N+]1(CC2COC(c3ccccc3)(c3ccccc3)O2)CCCCC1 (centres undefined),"activity change, negative = cytotoxicity",[1],-0.244% [at 19 µM]
same,"activity, positive = activation",[2],-7.02% [at 19 µM]
same,activity change,[3],"-0.634% [at 11.8 µM, stronger effect = higher value]"
same,activation,[4],-1.44% [at 15.8 µM]
same,activation,[5],0.724% [at 11.8 µM]
same,activation,[6],0.35% [at 13.5 µM]
same,activation,[7],-0.64% [at 13.6 µM]
same,"activity change, negative = cytotoxicity",[8],-12% [at 13.5 µM]
same,"activity change, negative = cytotoxicity",[9],4.65% [at 13.5 µM]
same,"activity change, negative = cytotoxicity",[10],-20.9% [at 13.5 µM]
same,activation,[11],0.97% [at 13.5 µM]
same,activation,[20],-9.9% [at 15.9 µM]
same,activation,[13],10.6% [at 15.8 µM]
same,activation,[14],-0.37% [at 19 µM]
same,"activity change, negative = inhibition",[15],1.85% [at 18.9 µM]
same,"activity change, negative = inhibition",[19],-7.43% [at 19 µM]
same,Potency,[16],inactive
same,activation,[17],-6.08% [at 19 µM]
same,"activity change, negative = inhibition",[18],7.28% [at 18.9 µM]
Cc1cc2c(cc1S(N)(=O)=O)S(=O)(=O)CCC2,Potency,[1],inactive
same,Potency,[2],inactive
same,Potency,[3],inactive
same,outcome,[4],inactive
same,outcome,[5],inactive
same,Potency,[6],inactive
same,Potency,[7],inactive
same,Potency,[8],inactive
same,Potency,[9],inactive
same,Potency,[10],inactive
same,Potency,[11],inactive
same,Potency,[20],inactive
same,Potency,[12],inactive
same,Potency,[13],inactive
same,Potency,[15],inactive
same,Potency,[19],inactive
same,Potency,[17],inactive
same,Potency,[18],inactive
O=P(O)(O)OCC(O)CO (centres undefined),Potency,[1],inactive
same,Potency,[2],inactive
same,Potency,[3],inactive
same,outcome,[4],inactive
same,outcome,[5],inactive
same,Potency,[6],inactive
same,Potency,[7],inactive
same,Potency,[8],inactive
same,Potency,[9],inactive
same,Potency,[10],inactive
same,Potency,[11],inactive
same,Potency,[12],inactive
same,Potency,[13],inactive
same,Potency,[14],inactive
same,Potency,[19],inactive
same,Potency,[16],inactive
same,Potency,[17],inactive
same,Potency,[18],inactive
CCCCCCCCCCCCCc1ccccc1,Potency,[1],inactive
same,Potency,[2],inactive
same,Potency,[3],inactive
same,outcome,[4],inactive
same,outcome,[5],inactive
same,Potency,[6],inactive
same,Potency,[7],inactive
same,Potency,[8],inactive
same,Potency,[9],inactive
same,Potency,[10],inactive
same,Potency,[11],inactive
same,Potency,[20],inactive
same,Potency,[12],inactive
same,Potency,[14],inactive
same,Potency,[15],inactive
same,Potency,[19],inactive
same,Potency,[16],inactive
same,Potency,[17],inactive
same,Potency,[18],inactive
CCCCCCOc1ccc(N)cc1,Potency,[1],inactive
same,Potency,[2],21.7 µM (active)
same,Potency,[3],inactive
same,outcome,[4],inactive
same,outcome,[5],inactive
same,Potency,[6],inactive
same,Potency,[7],inactive
same,Potency,[8],inactive
same,Potency,[9],inactive
same,Potency,[10],inactive
same,Potency,[11],inactive
same,Potency,[12],inactive
same,Potency,[13],inactive
same,Potency,[14],inactive
same,Potency,[15],inactive
same,Potency,[19],inactive
same,Potency,[16],inactive
same,Potency,[17],inactive
same,Potency,[18],inactive

# — PubChem BioAssay (Tox21)
